# Values joined by “and” are separate entries in the source; they are usually repeats but may differ in a detail not shown here. Equal values may be shown once. Records with an inconclusive call do not appear. Active and inactive are the calls of the source. Rule for the calls: active = hit-call score of the fitted dose curve at least 0.9, where 1 is the maximum; inconclusive = response in the unintended direction; inactive = score below 0.9.
# Target: human Peroxisome Proliferator-activated Receptor alpha (PPARa), PPARA (gene 5465) (UniProt Q07869)
# Experiment: NVS_NR_hPPARa: NovaScreen (NVS) Nuclear Receptor Binding Assay for human Peroxisome Proliferator-activated Receptor alpha (PPARa) (AID 2283359);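 note: activity means loss of TR-FRET signal versus DMSO baseline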
# Experimental: NVS_NR_hPPARa is a biochemical, single-readout assay that uses extracted gene-proteins in a cell-free assay. Measurements were taken 1 hour after chemical dosing in a 384-well plate.NVS_NR_hPPARa is one of one assay component(s) measured or calculated from the NVS_NR_hPPARa assay. It is designed to make measurements of fluorescent resonance energy transfer, a form of binding reporter, as detected with fluorescent resonance energy transfer signals by Time-Resolved Fluorescence Resonance Energy Transfer (TR-FRET) technology.Data from the assay component NVS_NR_hPPARa was analyzed into 1 assay endpoint. This assay endpoint, NVS_NR_hPPARa, was analyzed in the positive analysis fitting direction relative to DMSO as the negative control and baseline of activity. Using a type of binding reporter, loss-of-signal activity can be used to understand changes in the binding as they relate to the gene PPARA. Furthermore, this assay endpoint can be referred to as a primary readout, because the performed assay has only produced 1 assay endpoint. To generalize the intended target to other relatable targets, this assay endpoint is annotated to the nuclear receptor intended target family, where the subfamily is non-steroidal.
# Binding assays used specific radioligands (tritiated, iodinated) with non-radioactive competitive displacement ligands in agonist or antagonist protocols (as indicated) and various reference compounds and inhibitors to titrate specific binding to receptors and transporters. Most enzyme assays (CYPs, kinases, phosphatases, proteases, HDACs) used recombinant protein and specific substrates (fluorescence mostly, some colorimetric and radioactive) and inhibitors, followed by a biochemical separation of substrate and product. All assays for the biochemical HTS were initially run in duplicate at a single concentration (10 uM for CYP450 assays and 25 uM for all others). […] Each assay was run with positive and negative controls, and concurrent controls on every plate. The follow-up (secondary) screen tested active chemical-pairs in concentration series, as well as a few additional assays not tested in the primary screen, some selected negative inactives, and several cases re-run in the concentration series for confirmatory purposes.
# Chain of human Peroxisome Proliferator-activated Receptor alpha (PPARa), PPARA (gene 5465) (Q07869 whole entry, looked up): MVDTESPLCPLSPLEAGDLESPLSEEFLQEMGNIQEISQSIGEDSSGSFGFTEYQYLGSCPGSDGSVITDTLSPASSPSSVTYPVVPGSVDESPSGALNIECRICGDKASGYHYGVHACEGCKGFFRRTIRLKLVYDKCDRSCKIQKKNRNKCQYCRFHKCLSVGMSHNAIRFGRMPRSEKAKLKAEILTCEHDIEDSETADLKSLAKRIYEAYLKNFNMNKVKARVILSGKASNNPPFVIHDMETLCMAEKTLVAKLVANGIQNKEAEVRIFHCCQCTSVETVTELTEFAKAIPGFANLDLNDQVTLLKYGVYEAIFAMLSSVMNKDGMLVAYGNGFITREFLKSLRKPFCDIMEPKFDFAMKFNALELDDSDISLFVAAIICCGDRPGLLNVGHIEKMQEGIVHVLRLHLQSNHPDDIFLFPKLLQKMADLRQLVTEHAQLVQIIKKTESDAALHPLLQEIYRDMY
SMILES,outcome,AC50
CC(=O)c1ccc2ccccc2c1,inactive,
CC/C(=C(\c1ccccc1)c1ccc(OCCN(C)C)cc1)c1ccccc1,inactive,
CCCCC(CC)COCCO (stereo not given),inactive,
O=C(c1ccc(OCCN2CCCCC2)cc1)c1c(-c2ccc(O)cc2)sc2cc(O)ccc12,,6.51 µM (active) and 6.99 µM (active) and 5.41 µM (active)
CCCCCCCCCCCCOCCOS(=O)(=O)O,,5.08 µM (active)
C1CCCNCC1,inactive,
CC(=O)C1=C(C)[C@@H]2C[C@@]3(C1)[C@H](C)CC[C@H]3C2(C)C,inactive,
CN1CCc2cccc3c2[C@H]1Cc1ccc(O)c(O)c1-3,,0.279 µM (active)
C#C[C@]1(O)CC[C@H]2[C@@H]3CCc4cc(O)ccc4[C@H]3CC[C@@]21C,inactive,
CCCCN(CCCC)CCCCCCN(CCCC)CCCC,inactive,
